# Assay results taken from PubChem BioAssay (NCATS).
# Results filed as inconclusive are left out. A call without a number means that no potency is given here. Active and inactive are the calls of the source. The call rests on the fitted dose curve; in most records, active means well fitted curve in the direction sought with a large enough effect; inconclusive means small, poorly fitted or top-dose-only effect, or another doubt; inactive means no such curve, though single readings can be large; an effect the other way counts as inactive or inconclusive.
# Assays:
# [1] = qHTS of pediatric cancer cell lines to identify multiple opportunities for drug repurposing: Primary screen for SK-N-SH cells (AID 1347098); further: nearly all actives have a fitted effect of over 65% in size
# Method in brief: (§1)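 Cells (500-1,000/well) rested 5 h, then received compounds for 48 h; metabolically active cells were measured by CellTiter-Glo luminescence. Final concentrations spanned up to 46 µM (MIPE, 11-point) or 0.59 nM-46 µM (NPC, 8-point) in primary screens, 11-point in follow-ups.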
# [2] = qHTS of pediatric cancer cell lines to identify multiple opportunities for drug repurposing: Primary screen for NB1643 cells (AID 1347099); further: nearly all actives have a fitted effect of over 50% in size
# Method in brief: (§2)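 Primary screen of approved and investigational compounds on cells in growth media at 37 degrees C, 5% CO2. MIPE set at 11-point and NPC set at 8-point dilutions; viability scored by ATP-based luminescence at 48 hours.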
# [3] = qHTS of pediatric cancer cell lines to identify multiple opportunities for drug repurposing: Primary screen for LAN-5 cells (AID 1347100)
# Method in brief: (§3)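 Viability after 48 h compound treatment at 37C, 500-1,000 cells/well, read as ATP luminescence with CellTiter-Glo. Primary screens used 11-point (MIPE, 0.78 nM-46 µM) or 8-point (NPC, 0.59 nM-46 µM) final concentrations; follow-up screens used 11-point dilutions.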
# [4] = qHTS of pediatric cancer cell lines to identify multiple opportunities for drug repurposing: Primary screen for Rh18 cells (AID 1347102); further: nearly all actives have a fitted effect of over 65% in size
# Method in brief: as §3
# [5] = qHTS of pediatric cancer cell lines to identify multiple opportunities for drug repurposing: Primary screen for RD cells (AID 1347104); further: nearly all actives have a fitted effect of over 55% in size
# Method in brief: as §2
# [6] = qHTS of pediatric cancer cell lines to identify multiple opportunities for drug repurposing: Primary screen for control Hh wild type fibroblast cells (AID 1347106); further: nearly all actives have a fitted effect of over 55% in size
# Method in brief: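 Cells (500-1,000/well) in growth media were settled 5 h at 37 degrees C, then given compounds for 48 h. Viability was read as CellTiter-Glo luminescence. Primary runs used MIPE at 11 points (0.78 nM-46 µM) and NPC at 8 points (0.59 nM-46 µM); follow-ups used 11 points.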
# [7] = qHTS of pediatric cancer cell lines to identify multiple opportunities for drug repurposing: Primary screen for Rh30 cells (AID 1347107); further: nearly all actives have a fitted effect of over 75% in size
# Method in brief: as §3
# [8] = qHTS of pediatric cancer cell lines to identify multiple opportunities for drug repurposing: Primary screen for OHS-50 cells (AID 1347103); further: nearly all actives have a fitted effect of over 40% in size
# Method in brief: as §1
# [9] = qHTS of pediatric cancer cell lines to identify multiple opportunities for drug repurposing: Primary screen for MG 63 (6-TG R) cells (AID 1347105); further: nearly all actives have a fitted effect of over 50% in size
# Method in brief: as §2
# [10] = qHTS of pediatric cancer cell lines to identify multiple opportunities for drug repurposing: Primary screen for BT-12 cells (AID 1347101); further: nearly all actives have a fitted effect of over 25% in size
# Method in brief: as §1
# Potency means the concentration at half of the fitted maximal effect.
Structure (SMILES),Potency [1],Potency [2],Potency [3],Potency [4],Potency [5],Potency [6],Potency [7],Potency [8],Potency [9],Potency [10]
O=C(CCCN1CCC(n2c(=O)[nH]c3ccccc32)CC1)c1ccc(F)cc1,inactive,inactive,inactive,inactive,inactive,inactive,inactive,–,–,–
CN(C)C(=S)SSC(=S)N(C)C,0.244 µM (active),0.531 µM (active),0.266 µM (active),0.15 µM (active),0.188 µM (active),0.299 µM (active),1.68 µM (active),0.347 µM (active),0.335 µM (active),–
c1ccc2c(c1)Sc1ccccc1N2CC1CN2CCC1CC2 (stereo unspecified),27.3 µM (active),23.7 µM (active),–,23.7 µM (active),15 µM (active),23.7 µM (active),–,19.5 µM (active),–,15.5 µM (active)
COc1cc(CC(C)N)cc2c1OCO2 (stereo unspecified),inactive,inactive,inactive,inactive,inactive,inactive,inactive,–,inactive,inactive
O=C1CN2CCOC2(c2ccccc2Cl)c2cc(Cl)ccc2N1 (stereo unspecified),inactive,inactive,inactive,inactive,inactive,inactive,inactive,–,inactive,–
NC1(c2ccccc2)CCCCC1,inactive,inactive,inactive,inactive,–,inactive,inactive,–,–,–
CCN(CC)Cc1nccn1-c1ccc([N+](=O)[O-])cc1C(=O)c1ccccc1Cl,inactive,inactive,inactive,inactive,inactive,inactive,–,–,–,inactive
CCCC[N+]1(C)[C@@H]2CC(OC(=O)[C@H](CO)c3ccccc3)C[C@H]1[C@@H]1O[C@@H]12 (stereo partly specified),inactive,inactive,inactive,inactive,inactive,inactive,inactive,inactive,inactive,–
NC(=O)CN1CCCC1=O,inactive,inactive,inactive,inactive,inactive,inactive,inactive,inactive,inactive,–
CC#C[C@]1(O)CC[C@H]2[C@@H]3C[C@H](C)C4=CC(=O)CC[C@]4(C)[C@H]3CC[C@@]21C,inactive,–,–,–,inactive,inactive,–,19.5 µM (active),–,–
CCO[C@H]1O[C@@H]2OC3(C)CC[C@H]4[C@H](C)CC[C@@H]([C@H]1C)[C@@]24OO3,–,–,–,inactive,–,inactive,–,13.8 µM (active),inactive,–
CN1CCC(N(Cc2ccccc2)c2ccccc2)CC1,–,inactive,inactive,inactive,–,inactive,inactive,–,–,inactive
O=C(CBr)Nc1ccc(Cl)cc1C(=O)c1ccccc1F,–,inactive,inactive,inactive,inactive,inactive,inactive,–,–,inactive
Nc1ccc(N)cc1,–,inactive,–,inactive,inactive,inactive,inactive,inactive,–,–
C[C@H](N)[C@H](O)c1ccc(O)c(O)c1,–,inactive,26.6 µM (active),inactive,inactive,inactive,inactive,inactive,inactive,–
C[N+]1(C)[C@@H]2CC[C@H]1CC(OC(=O)C(CO)c1ccccc1)C2 (stereo partly specified),–,inactive,inactive,inactive,inactive,inactive,–,inactive,inactive,–
CC(CC(C#N)(c1ccccc1)c1ccccc1)N(C)C (stereo unspecified),–,inactive,inactive,inactive,54.5 µM (active),inactive,inactive,28.2 µM (active),–,–

Structure (SMILES),Potency [1],Potency [2],Potency [3],Potency [4],Potency [5],Potency [6],Potency [7],Potency [8],Potency [9],Potency [10]
CN1[C@@H]2CC[C@H]1CC(OC(=O)c1cc(Cl)cc(Cl)c1)C2 (stereo partly specified),–,0.001 µM (active),–,inactive,–,inactive,inactive,–,inactive,inactive
O=C(N[C@@H]1N=C(c2ccccc2F)c2cccc3c2N(CC3)C1=O)c1cc2ccccc2[nH]1,–,inactive,inactive,inactive,inactive,inactive,inactive,inactive,–,inactive
CCC(OC(C)=O)C(CC(C)NC)(c1ccccc1)c1ccccc1 (stereo unspecified),–,–,43.7 µM (active),39 µM (active),27.6 µM (active),inactive,–,28.5 µM (active),–,35.9 µM (active)
Clc1ccc(CO/N=C(\Cn2ccnc2)c2ccc(Cl)cc2Cl)c(Cl)c1,–,–,23.7 µM (active),–,–,inactive,–,–,–,–
CC[C@]1(O)CC[C@H]2[C@@H]3CCC4=CCCC[C@@H]4[C@H]3CC[C@@]21C,–,inactive,inactive,–,inactive,inactive,inactive,–,–,–
CC(C(O)c1ccccc1)N(C)C/C=C/c1ccccc1 (stereo unspecified),–,–,inactive,inactive,inactive,inactive,inactive,–,inactive,inactive
C[C@]12CC[C@H]3[C@@H](CCC4=CC(=O)CC[C@@H]43)[C@@H]1CC[C@@H]2O,–,–,inactive,inactive,inactive,inactive,inactive,–,–,inactive
CC[C@H]1C[C@H]2[C@@H]3CCC4=CC(=O)CC[C@@H]4[C@H]3CC[C@]2(C)[C@H]1O,–,inactive,inactive,inactive,inactive,inactive,–,–,inactive,–
C#C[C@]1(O)CC[C@H]2[C@@H]3CCC4=CC(=O)CCC4=C3C=C[C@@]21CC,–,–,inactive,–,–,inactive,–,–,–,–
Clc1ccc(CSC(Cn2ccnc2)c2ccc(Cl)cc2Cl)cc1 (stereo unspecified),34.4 µM (active),–,–,–,23.7 µM (active),inactive,–,27.6 µM (active),–,–
O=C1NCN(c2ccccc2)C12CCN(CCCOc1ccc(F)cc1)CC2,–,inactive,inactive,–,–,inactive,inactive,27.6 µM (active),–,–
CC(=O)OC1(c2ccccc2)CCN(CCc2ccccc2)CC1,–,inactive,–,–,62.3 µM (active),inactive,–,32.4 µM (active),inactive,–
Oc1ccc([C@H]2CNCc3c2ccc(O)c3O)cc1O,–,inactive,–,–,inactive,inactive,inactive,inactive,–,–
CCC(=O)OC1(c2ccccc2)CCN(C)CC1,–,–,inactive,inactive,inactive,inactive,–,–,inactive,inactive
Clc1ccc(C(OCCN2CCCCC2)c2ccccc2)cc1 (stereo unspecified),–,inactive,inactive,inactive,–,inactive,–,19.5 µM (active),–,–
c1ccc2nc(N3CCNCC3)ccc2c1,–,inactive,inactive,inactive,inactive,inactive,inactive,inactive,–,inactive
